± gives the standard deviation.
What was measured:
Conditions in all cases: modulator concentration 10 µM
[1] = system: RAW-Dual (murine macrophage reporter line); assay: NF-kB reporter (SEAP) activity fold change vs agonist alone; higher = enhanced NF-kB activity
Procedure, shortened: (§1)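 In 384-well plates holding 50 000 RAW-Dual murine macrophage reporter cells per well, compound at 10 μM final was pre-incubated for 1 hour at 37 °C, after which a PRR agonist was added overnight. Supernatant SEAP read with QUANTI-Blue at 620 nm absorbance reported NF-κB, and Lucia luciferase read with QUANTI-Luc luminescence reported IRF. Fold change values come from dividing each reporter signal by the mean of agonist-only control wells on the same plate, averaged over replicate plates with propagated errors.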

[2] = system: RAW-Dual (murine macrophage reporter line); assay: IRF reporter (Lucia luciferase) activity fold change vs agonist alone; higher = enhanced IRF activity
Procedure, shortened: as §1

[3] = system: RAW-Dual (murine macrophage reporter line); assay: viability score (confluency relative to resting cells, overnight) (fraction); higher = more viable, active = viable (0.7 or more)
Procedure, shortened: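 In 384-well plates, RAW-Dual macrophages received compound at a final 10 μM overnight. Two confluency masks were then made with IncuCyte software from IncuCyte images of all imaged wells. The viability score is defined as confluency relative to resting cells. Passing the cutoff required both masks to lie above 70% of resting cells.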

[4] = agonist: CpG ODN 1826 0.5 ug/mL

SMILES	NF-kB reporter [1, 4]	NF-kB reporter ([1]; agonist: LPS 0.1 ug/mL)	NF-kB reporter ([1]; agonist: MPLA […])	IRF reporter ([2]; agonist: 3'3'-cGAMP 10 ug/mL)	IRF reporter ([2]; agonist: LPS 0.1 ug/mL)	IRF reporter ([2]; agonist: MPLA […])	viability score [3]
CC(=O)OCC(=O)NCCCOc1cccc(CN2CCCCC2)c1.Cl	1.14 ± 0.19	1.21 ± 0.23	0.924 ± 0.056	0.951 ± 0.039	1.42 ± 0.13	1.11 ± 0.1	0.99 (active)
COc1ccc(-c2[nH]c(-c3cccc(OC)c3)nc2SCC(=O)NC2CCCC2)cc1	0.849 ± 0.074	1.13 ± 0.056	1.91 ± 0.15	0.438 ± 0.026	0.824 ± 0.044	1.85 ± 0.14	1 (active)
CS(=O)(=O)C1CCN(C(=O)C2(c3ccccc3)CCOCC2)C1 (centres undefined)	0.986 ± 0.11	1.04 ± 0.083	0.927 ± 0.047	0.977 ± 0.068	1 ± 0.087	1.03 ± 0.33	1.02 (active)
CNC(=O)[C@H](Cc1c[nH]c2ccccc12)NC(=O)[C@@H](CC(=O)NO)CC(C)C	1.1 ± 0.26	1.33 ± 0.074	1.07 ± 0.074	0.88 ± 0.035	1.07 ± 0.12	1.12 ± 0.12	0.995 (active)
CN(C)CC(c1ccc(O)cc1)C1(O)CCCCC1.O=C(O)CCC(=O)O (centres undefined)	0.101 ± 0.0077	0.562 ± 0.045	0.531 ± 0.031	0.913 ± 0.075	1.29 ± 0.29	1.18 ± 0.36	0.633 (inactive)
Nc1nc(N)nc(-c2cc(Cl)ccc2Cl)n1	0.906 ± 0.22	1 ± 0.052	1.05 ± 0.093	0.946 ± 0.052	1.18 ± 0.32	1.08 ± 0.17	0.986 (active)
O=C(NN=Cc1c(O)ccc2ccccc12)c1[nH]ncc1I	1.93 ± 0.15	1.24 ± 0.081	1.4 ± 0.063	0.491 ± 0.021	1.32 ± 0.076	1.3 ± 0.094	0.906 (active)
CC(Oc1ccc(Cl)cc1)C(=O)NCc1cccnc1 (centres undefined)	1.2 ± 0.11	0.981 ± 0.12	0.989 ± 0.096	1.05 ± 0.026	1.31 ± 0.17	1.17 ± 0.12	1.01 (active)
CCC(=O)Nc1ccc(S(=O)(=O)N2CCCC(Cc3nc(C4CC4)no3)C2)c(C)c1 (centres undefined)	0.885 ± 0.062	0.986 ± 0.1	1.01 ± 0.065	0.88 ± 0.048	1.21 ± 0.26	1.38 ± 0.51	0.961 (active)
COc1ccc(C(=O)CSc2nnc(NC(=O)C3CC(=O)N(c4cccc(OC)c4)C3)s2)cc1 (centres undefined)	1.15 ± 0.066	1.11 ± 0.11	1.23 ± 0.13	0.528 ± 0.026	0.758 ± 0.059	0.708 ± 0.23	1.01 (active)
CC(=O)N1CCC(C(=O)N2CCOCC2CN(C)C)CC1.O=CO (centres undefined)	0.979 ± 0.11	1.08 ± 0.17	0.924 ± 0.064	0.992 ± 0.08	1.13 ± 0.089	1.06 ± 0.082	0.992 (active)
CC(=O)C1=C(C)OC2(O)c3ccccc3C(=O)C12O (centres undefined)	0.903 ± 0.11	0.947 ± 0.089	1.23 ± 0.13	0.831 ± 0.029	1.02 ± 0.18	0.824 ± 0.12	0.945 (active)
C=CCN1CCCC1CNC(=O)c1cc2nn[nH]c2cc1OC.Cl (centres undefined)	0.987 ± 0.2	1.05 ± 0.16	0.962 ± 0.14	0.917 ± 0.045	1.3 ± 0.31	0.93 ± 0.07	0.999 (active)
COc1cccc(C=Nc2cccc([N+](=O)[O-])c2C)c1O	0.661 ± 0.054	0.906 ± 0.066	0.978 ± 0.035	0.903 ± 0.077	0.93 ± 0.088	0.948 ± 0.17	1 (active)
CC1(C)OC(=O)C(=Cc2ccc(I)o2)C(=O)O1	0.595 ± 0.069	1.01 ± 0.069	0.887 ± 0.17	0.589 ± 0.049	1.02 ± 0.18	0.877 ± 0.26	1.01 (active)
CCCC(=O)Nc1ncnc2c1ncn2[C@@H]1O[C@@H]2OP(=O)([O-])OC[C@H]2[C@H]1OC(=O)CCC [Prestw-813]	1.27 ± 0.12	1.14 ± 0.079	1.14 ± 0.12	0.991 ± 0.056	1.41 ± 0.14	1.21 ± 0.16	1 (active)
Cc1cc(C)nc(Nc2ncc(O)n2-c2ccc(F)cc2)n1	1.11 ± 0.087	1.1 ± 0.13	1.01 ± 0.038	0.992 ± 0.074	1.04 ± 0.14	1.16 ± 0.27	0.991 (active)
COc1ccc(CCNc2nnc(Cc3ccc(Cl)cc3)c(=O)[nH]2)cc1OC	0.928 ± 0.068	1.1 ± 0.089	0.877 ± 0.11	0.977 ± 0.05	1.07 ± 0.065	1.04 ± 0.08	1.02 (active)
O=C(OCCN1CCOCC1)c1ccc(O)cc1O	1.21 ± 0.12	1.06 ± 0.1	1.06 ± 0.056	1.05 ± 0.14	0.972 ± 0.044	0.856 ± 0.076	0.999 (active)
Cc1ccc(C2(c3ccc(C)cc3)CC2C(=O)Nc2cccnc2)cc1 (centres undefined)	0.883 ± 0.061	0.985 ± 0.076	0.82 ± 0.023	1.02 ± 0.036	1.01 ± 0.062	0.91 ± 0.14	0.998 (active)
COc1ccc(C=NNC(=O)CSc2nnc(-c3ccccc3)n2-c2ccccc2)cc1OC	1.14 ± 0.091	1.14 ± 0.074	1.09 ± 0.045	0.845 ± 0.059	0.958 ± 0.056	1 ± 0.076	0.996 (active)
O=C(c1ccc(OC(F)(F)F)cc1)N1CCC(Oc2cccnn2)CC1	1.04 ± 0.094	1.25 ± 0.1	0.926 ± 0.049	1.03 ± 0.073	1.08 ± 0.065	1.15 ± 0.087	1.01 (active)
COc1cc2c(cc1OC)C1C(=O)c3ccc4c(c3OC1CO2)C=CC(C)(C)O4 (centres undefined)	0.92 ± 0.071	0.99 ± 0.096	1.55 ± 0.14	0.853 ± 0.04	1.62 ± 0.26	2.12 ± 0.42	0.986 (active)
O=C(Nc1cc(N2CCN(Cc3ccccc3)CC2)ncn1)c1ccc2ccccc2n1	0.528 ± 0.04	0.984 ± 0.077	0.846 ± 0.036	0.94 ± 0.049	1.07 ± 0.067	1.24 ± 0.23	1.01 (active)
COc1c2occc2cc2ccc(=O)oc12	1.44 ± 0.21	1.21 ± 0.11	0.907 ± 0.051	0.91 ± 0.029	1.3 ± 0.15	1.04 ± 0.08	0.989 (active)
CCOc1ccccc1OCCCCOc1ccc(Cl)c(C)c1	0.947 ± 0.11	1.12 ± 0.081	1.07 ± 0.084	0.937 ± 0.1	1.03 ± 0.16	1.15 ± 0.35	1 (active)
CCN(CCO)CCCOc1ccc2c(Nc3cc(CC(=O)Nc4cccc(F)c4)n[nH]3)ncnc2c1	0.703 ± 0.17	0.902 ± 0.23	0.893 ± 0.098	0.982 ± 0.03	1.25 ± 0.25	1.18 ± 0.12	0.951 (active)

— the supplement of paper PMC10646978
